Sampled rows, rich in hits. Any-hit rate of the full collection: about 3.9%.
BoNT-A LC inh2: inhibitors of Botulinum neurotoxin A light chain protease. multiplex microsphere protease substrate cleavage, flow cytometry. inhibition, % at 10 µM. hit rate 0.17% among 360,000. AID 588499; also: plate controls were buffer without enzyme for full effect and enzyme alone for no effect
BoNT-F LC inh: blocks Botulinum neurotoxin F light chain protease; Multiplex microsphere protease cleavage assay, flow cytometry; inhibition, % at 10 µM; hit rate 0.22% among 360,000; AID 588497; in the data active = inhibition above about 35%, passing the limit was not always enough; inconclusive = no clear call, values can overlap the other calls; also: plate controls were buffer without enzyme for full effect and enzyme alone for no effect
Bead autofluor: compound fluorescence in toxin protease inhibitor counterscreen; compound autofluorescence counterscreen, microsphere flow cytometry; hits give high values; fluorescence intensity (no concentration beside the values); hit rate 3.1% among 360,000; in the data active = fluorescence intensity above about 16000; inconclusive = no clear call, values can overlap the other calls
3CLpro inhibitor: SARS-CoV 3CLpro protease inhibition; recombinant SARS-CoV 3CLpro, quenched FRET peptide cleavage; inhibition, % at 6 µM; hit rate 0.14% among 290,000; AID 1706; in the data active = inhibition above about 12%
CCHFV vOTU inh: blocks the CCHF virus ovarian tumor domain protease; CCHFV vOTU protease, Pep-AMC fluorescence; inhibition, % at 11.5 µM; hit rate 0.55% among 370,000; in the data active = inhibition above about 30%; also: 0% = vehicle wells with enzyme and 100% = no enzyme wells
Anthrax LF inh2: inhibitors of Bacillus anthracis lethal factor protease; inhibition, % at 10 µM; P15917; hit rate 0.12% among 360,000; multiplex microsphere protease cleavage assay, LF; AID 588501; also: plate controls were buffer without enzyme for full effect and enzyme alone for no effect
* marks the source's active call; other numbers are inactive results; ? = inconclusive; / = no result given. Rule as the data show it, unless noted: active = inhibition above about 30%; inconclusive = no clear call, values can overlap the other calls; inactive = below that.

SMILES | BoNT-A LC inh2 | BoNT-F LC inh | Bead autofluor | 3CLpro inhibitor | CCHFV vOTU inh | Anthrax LF inh2
Cc1ccc(C#CC(C)(O)C(C)(C)C)cn1 (stereo not drawn) | 1 | ? | 4198 | 3 | -11 | -5
C/C(=N\NC(=O)NC1CCCCC1)c1ccco1 | 0 | -2 | 3456 | -4 | -15 | -5
C/C(=N\O)C(=O)OC1CC(C)CCC1C(C)C (stereo not drawn) | -1 | -3 | 24312* | 2 | 12 | 0
CC(C)(Cc1ccccc1)NC(=O)C(=O)c1cn(CC(=O)N2CCOCC2)c2ccccc12 | -1 | -5 | 4550 | 6 | 4 | -8
Cc1ccccc1NC(=O)NCCCN1CCCC1 | ? | 1 | 22559* | 8 | -5 | -1
CN(CCC1CCOCC1)C(=O)C1CCC(=O)N(CCc2ccccc2)C1 (stereo not drawn) | -1 | -2 | 5954 | 1 | 4 | -5
CC(C)(C)c1ccc(Cn2nnc3c(=O)[nH]c(C4CCN(C(=O)Cc5cccs5)CC4)nc32)cc1 | -1 | -1 | 20958* | 7 | 18 | 0
Cc1ccc(N2C(=O)C3C(C2=O)C2C=CC3C23CC3)cc1 (stereo not drawn) | ? | 0 | 19890* | -2 | 3 | -3
COc1cccc(C(=O)N2CCCc3ccccc32)c1 | -3 | -11 | 17528* | 5 | 1 | -2
C/C(=N\NC(=O)c1ccccc1[N+](=O)[O-])c1c(O)cc(C)oc1=O | -1 | -13 | 2539 | 2 | 16 | -4
Cc1ccc(Cn2nnc3c(=O)[nH]c(C4CCN(C(=O)Cc5cccs5)CC4)nc32)cc1 | 0 | 2 | 10571 | 2 | 6 | 3
C1CCC2(CC1)C1=C(CCCC1)Nc1nnnn12 | -4 | -7 | 24281* | -5 | -3 | -5
CCOC(=O)c1ccc(S(=O)(=O)N2CCN(CC(=O)NC(=O)NC(C)(C)C)CC2)cc1 | ? | -10 | ? | 1 | -4 | 0
COc1ccc2cc(CO)c3cc(OC)c(OC)cc3c2c1 | 0 | 2 | 3998 | / | 3 | -4
O=C(O)c1ccc(NS(=O)(=O)c2ccc(Cl)cc2)cc1 | -1 | -2 | 21092* | 2 | -3 | -5
CCOC(=O)CN1C(=O)N[C@@H](c2cccc(C(F)(F)F)c2)[C@@H](C(=O)OC)[C@H]1C | -1 | -2 | 4200 | / | 5 | -5
COc1ccc(NC(=O)NNC(=O)CCn2nc(C)c([N+](=O)[O-])c2C)cc1OC | / | / | / | / | -3 | /
Cc1sc(NC(=O)c2ccc(Br)s2)c(C(N)=O)c1C | -1 | -6 | 7911 | 8 | 1 | 4
Cc1cc(C)c(NC(=O)CN2C(=O)NC3(CCCCC3)C2=O)c(C)c1 | 1 | 0 | 20379* | -7 | -4 | 0
CCSc1ncnc2c1oc1ccccc12 | 7 | 10 | 16868* | -1 | 0 | -15
CCCCOCCCNS(=O)(=O)c1ccccc1 | -1 | -25 | 7983 | -6 | -1 | -3
OC(c1cccc(CN2CCCCC2)c1)c1ncc(-c2ccccc2Cl)[nH]1 (stereo not drawn) | 0 | -6 | 2960 | / | -15 | -5
O=Cc1c(C(=O)O)n(Cc2ccc(Cl)cc2)c2ccccc12 | 1 | 4 | 2390 | 4 | 13 | -1
CC(=O)c1nnn(-c2nc(N3CCCC3)nc(N(c3ccccc3)c3ccccc3)n2)c1C | -2 | -6 | 23099* | -2 | -16 | -2
Cc1ccc(-c2nn(-c3cc(N4CCNCC4)ccc3[N+](=O)[O-])c(=O)c3ccccc23)cc1 | 1 | -18 | 2079 | -2 | -9 | -4
SMILES | BoNT-A LC inh2 | BoNT-F LC inh | Bead autofluor | 3CLpro inhibitor | CCHFV vOTU inh | Anthrax LF inh2
COc1nnc(-c2ccc(N3CCCCC3)c(NC(C)=O)c2)c2ccccc12 | ? | 2 | 19145* | -7 | -3 | 2
Oc1cc(Nc2ccccc2)cc2cccnc12 | -1 | -9 | 4657 | / | 2 | -12
O=C(Cc1ccc(F)cc1)c1ccc(O)cc1O | 1 | 1 | 19761* | 2 | 3 | -1
CC(C)Sc1nnc([C@@H](N)Cc2c[nH]c3ccccc23)o1 | ? | 2 | 18809* | 1 | -2 | -5
CCOc1cc(S(=O)(=O)NCc2ccc(OC)cc2)c(OCC)cc1-n1cnnn1 | ? | 0 | 23322* | 2 | -10 | -4
O=C(NNC(=O)C1CCCCC1)c1cnccn1 | 3 | 4 | 22696* | 2 | -1 | 1
O=C(c1cc(-c2ccccc2)nc2ccccc12)N1CCC2(CC1)OCCO2 | -1 | -2 | 23724* | 0 | 0 | 0
CCN(CC)C(=O)CC[C@H]1CC[C@]2(CCCN(Cc3ccccn3)C2)O1 | / | / | / | / | 2 | /
COC(=O)CSc1nc(N)c2c3c(sc2n1)CCCC3 | 0 | 3 | 2829 | -3 | -9 | -2
O=C(O)Cn1nnnc1SCC(=O)Nc1ccccc1F | 0 | 3 | 4688 | 0 | -12 | 2
O=C(Nc1cccc(C(F)(F)F)c1)C1CCN(S(=O)(=O)c2cccnc2)CC1 | -2 | -13 | 6007 | 5 | 8 | -4
CC1(C)N=C(N)NC(Nc2ccc(Br)cc2)=N1 | -2 | -3 | 23628* | 7 | 2 | -2
CC(C)c1nc2sc3c(NCc4ccco4)ncnc3c2c2c1COC(C)(C)C2 | 0 | 0 | 2940 | 0 | 7 | -4
COc1ccc(Oc2nc3ccccc3n(C)c2=O)cc1 | 0 | -2 | 16246* | 0 | -1 | -2
CCc1nnc(NS(=O)(=O)c2ccc(NS(=O)(=O)c3ccccc3[N+](=O)[O-])cc2)s1 | 0 | 18 | 3608 | -1 | -3 | 4
CCOc1ccc(CNC(=O)C2CCN(c3nnc(C)c4c(C)n(-c5ccc(C)cc5)nc34)CC2)cc1 | -5 | 10 | 17592* | 0 | -15 | 5
CCOc1ccc(C(=O)CCC(=O)NN2CCCCC2)cc1 | -1 | -5 | 3680 | / | -2 | 0
CCOc1ccc(NC(=O)c2cc3c(=O)n(C)c4ccccc4c3n2C)cc1 | -12 | -87 | 18920* | 1 | -8 | -14
COc1cccc(OC)c1OCCCSc1nc(C)cc(=O)[nH]1 | 3 | 4 | 22471* | -7 | -3 | -1
COc1cc(CCC(=O)OCC(=O)NCCc2ccc(S(N)(=O)=O)cc2)cc(OC)c1OC | 0 | -2 | 3625 | / | -1 | -6
CCOC(=O)C1CCCN(Cc2cc(Br)ccc2OC)C1 (stereo not drawn) | 0 | 4 | 8933 | 0 | 5 | 3
CCN1CCN(C(=O)c2cn(CCOC)c(=O)c3c2c2ccccc2n3C)CC1 | 4 | 5 | 21067* | -1 | -24 | -8
CC1(C)CC(=O)C2=C(C1)N(Cc1ccccc1)C(=O)C2(NC(=O)C(C)(C)C)C(F)(F)F (stereo not drawn) | -2 | -5 | 24235* | 2 | 6 | -2
Cc1cccc(S(=O)(=O)c2c(N)n(/N=C/c3ccco3)c3nc4ccccc4nc23)c1 | 3 | 5 | 22583* | 5 | -13 | -1
COc1ccc(CN2CCC[C@]3(N[C@H](c4ccc(C)cc4)[C@@H]4C(=O)N(C)C(=O)[C@@H]43)C2=O)cc1 | 0 | 5 | 3333 | / | 1 | -4
OC(Cc1cccc(Br)c1)c1ncc(-c2ccccc2C(F)(F)F)[nH]1 (stereo not drawn) | 0 | -2 | 3897 | / | 22 | -6
CC(=O)c1ccc(NC(=O)c2ccn[nH]2)cc1 | -1 | -3 | 22226* | 0 | -4 | 0
COc1ccc(NC(=O)CN(C)C(=O)C2=NN(c3ccccc3)C(=O)CC2)cc1 | 1 | -4 | 8661 | / | 0 | -9

Source: PubChem BioAssay (several laboratories)
